Measured values published in PubChem BioAssay (NCATS).
Inconclusive results are not listed. Where a call stands in place of a potency, no number is given. The source made the active and inactive calls. The call rests on the fitted dose curve; in most records, active means well fitted inhibition curve with a large enough effect; inconclusive means small, poorly fitted or top-dose-only effect; inactive means flat fitted curve, though single readings scatter. Residues, ends and D or L forms follow the SMILES beside them. *: point of attachment. Cbz = O=C(OCc1ccccc1)*

system: Zika virus NS2B-NS3 protease; assay: Primary screen GU AMC qHTS for Zika virus inhibitors (AID 1347154); conditions: Zika NS2B-NS3 unlinked protease, AMC fluorogenic substrate; series mostly up to 54.1 µM; further: nearly all actives have a fitted effect of over 70% in size
Summary of the method: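 Unlinked Zika NS2B hydrophilic domain–NS3 protease complex at 25 nM in 10 mM Tris-HCl pH 8.0, 0.01% Tween 20, with an AMC peptide substrate. Fluorescence change (340/450 nm) over 15 min at room temperature, normalized to controls, fitted to 4-parameter Hill.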

Structure (SMILES)	Potency
CC(C)C[C@@H](C=O)NC(=O)[C@H](CC(C)C)NC(=O)[C@H](CC(C)C)NC(=O)OCc1ccccc1 (Cbz-Leu-Leu-Leu-aldehyde)	inactive
CC(C=CC=C(C)C=CC1=C(C)CCCC1(C)C)=CC=CC=C(C)C=CC=C(C)C=CC1=C(C)CCCC1(C)C	inactive
CC(C)(C)[N+]([O-])=Cc1ccc(S(=O)(=O)O)cc1S(=O)(=O)O	inactive
